A selection: hits, their analogues and other compounds. The true share with any hit is near 11%.
AMA1 RON2 block: qHTS for Inhibitors of AMA1-RON; Towards Development of Antimalarial Drug Lead: Primary Screen | AID 720542, 2013 | Potency, µM (doses to about 58.2 µM), without a hit: at the top dose activity change, negative = inhibition, actives largely listed as inhibitors | Plasmodium falciparum AMA1 (3D7) - RON2 peptide interaction | actives 0.2% (n = 360,000) | AlphaScreen AMA1-biotinylated RON2 peptide binding;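 also: 0% = vehicle wells and -100% = peptide control; nearly all actives have a fitted effect of over 45% in size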
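AMA1 (3D7) with his tag at 25 nM final met compounds first, then biotinylated RON2 peptide at 25 nM; detection used donor plus acceptor beads, 10 µg/mL apiece, read by AlphaScreen after 30 min at room temperature.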
Pf growth 96h: Primary qHTS for delayed death inhibitors of the malarial parasite plastid, 96 hour incubation | actives 6.9% (n = 320,000) | AID 504834, 2011 | P. falciparum luciferase reporter growth, 96 h | Potency, µM (doses to about 28.7 µM), for inactives: top-dose activity change, negative = inhibition, usual class: inhibitors
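Readout is luminescence from an integrated firefly luciferase in P. falciparum. Red cells, 2% hematocrit and 0.05% parasitemia final, were cultured with compound through two parasite generations (96 hours) at 37 C, 5% CO2.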
HCV inhibitor: qHTS Assay for Inhibitors of Hepatitis C Virus (HCV) | Huh7.5.1 HCVcc-Cre infection, luciferase reporter, 44 h | Potency, µM (highest dose often 41.8 µM), inactives show at the highest dose activity change, negative = inhibition, hits mostly inhibitors | actives 3.4% (n = 340,000) | AID 651820, 2012
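Antiviral activity was scored by luciferase reporter output from cells infected with HCVcc-Cre (~0.5 moi) in presence of compound, 44 h infection period, cells seeded 1,000/well 4 h prior.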
Pf growth 48h: Primary qHTS for delayed death inhibitors of the malarial parasite plastid, 48 hour incubation. P. falciparum luciferase growth in erythrocytes, 48 h. Potency, µM (top dose mostly 28.7 µM), for the others: at the highest dose activity change, negative = inhibition, usual class: inhibitors. actives 5.9% (n = 310,000)
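Here the parasites carry a stable luciferase gene and grow inside erythrocytes in Albumax-based RPMI medium with compound for one erythrocytic cycle. Activity is scored as loss of luminescent signal.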
AmpC inh no detg: qHTS Inhibitors of AmpC Beta-Lactamase (assay without detergent) | P00811 | AmpC nitrocefin hydrolysis, absorbance 480 nm, 0.0001% Triton | Potency, µM (highest dose often 57.1 µM), without a hit: at the top dose activity change, negative = inhibition, actives largely listed as inhibitors | actives 0.52% (n = 330,000);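 also: plate controls were no compound for no effect and no enzyme for full effect; nearly all actives have a fitted effect of over 20% in size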
Target sequence (P00811 whole entry, looked up): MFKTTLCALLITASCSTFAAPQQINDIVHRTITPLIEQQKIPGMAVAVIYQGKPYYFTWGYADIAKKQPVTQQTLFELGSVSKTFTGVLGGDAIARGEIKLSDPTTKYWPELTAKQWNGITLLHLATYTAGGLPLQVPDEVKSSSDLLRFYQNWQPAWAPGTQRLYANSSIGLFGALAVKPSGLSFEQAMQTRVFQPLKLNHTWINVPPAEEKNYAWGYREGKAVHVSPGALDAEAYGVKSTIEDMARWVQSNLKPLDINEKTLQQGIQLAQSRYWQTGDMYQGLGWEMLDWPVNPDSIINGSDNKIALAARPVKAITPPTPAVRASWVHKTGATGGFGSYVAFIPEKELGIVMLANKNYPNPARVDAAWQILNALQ
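20 mM phosphate pH 7.0 + 0.01% (detergent screen) or 0.0001% Triton X-100; 5.3 nM AmpC reagent; cpd preinc 15 min RT; nitrocefin (800 uM stock) to start; A480 q20 s × 4 min; Activity was normalised to no-enzyme and no-compound control wells.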
AmpC detergent: qHTS Inhibitors of AmpC Beta-Lactamase (assay with detergent); P00811; AmpC hydrolysis of nitrocefin, absorbance 480 nm, 0.01% Triton; Potency, µM (doses to about 114 µM), for inactives: top-dose activity change, negative = inhibition, actives largely listed as inhibitors; actives 0.041% (n = 370,000); AID 485294, 2010;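 also: 0% = no-compound wells and -100% = no-enzyme wells; nearly all actives have a fitted effect of over 25% in size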
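20 mM phosphate pH 7.0 + 0.01% (detergent screen) or 0.0001% Triton X-100; 5.3 nM AmpC reagent; cpd preinc 15 min RT; nitrocefin (800 uM stock) to start; A480 q20 s × 4 min; Activity was normalised to no-enzyme and no-compound control wells.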
Numbers without * were called inactive; ? = inconclusive; / = no result given; [ ] = remark or other dose. Calls follow the shape of the dose curve; as a rule, active = well fitted curve in the direction sought with a large enough effect; inconclusive = small, poorly fitted or top-dose-only effect, or another doubt; inactive = no such curve, though single readings can be large; an effect the other way counts as inactive or inconclusive. Unless noted, % is scaled to controls: 0 for no effect and ±100 for the full control effect; potency is read from the fitted curve at half-maximal effect.

SMILES	AMA1 RON2 block	Pf growth 96h	HCV inhibitor	Pf growth 48h	AmpC inh no detg	AmpC detergent
COc1ccccc1N1CCN(Cc2nc(N)nc(Nc3ccc(C)c(Cl)c3)n2)CC1	-5.0%	?	11.2µM*	?	302.0%	?
COc1cc(-c2nnc(SCC(=O)Nc3ccc(F)c(Cl)c3)o2)cc(OC)c1OC	/	/	/	/	/	10.5%
Cc1ccc(OCC(=O)Nc2ccccc2C(=O)OCc2cc(=O)n3ccsc3n2)cc1C	/	/	/	/	/	14.3%
CC1CCN(c2csc3ccc(F)cc3c2=O)CC1	/	/	/	/	/	-1.8%
O=C(Nc1cccc(S(=O)(=O)N2CCCCCC2)c1)c1cncc(Br)c1	-1.6%	/	11.2µM*	/	-2.9%	/
O=C(Nc1cccc(C(F)(F)F)c1)C1CCN(S(=O)(=O)c2cccc3nsnc23)CC1	/	/	/	/	/	-2.4%
Nc1nc2ccccc2n1/N=C/c1ccc(Br)cc1	-3.3%	10.4µM*	?	-77.2%	-22.5%	-3.0%
COC(=O)[C@@]1(Cc2ccc(OC)cc2)[C@H]2c3cc(C(=O)N4CCCC4)n(CCN4CCOCC4)c3C[C@H]2CN1C(=O)c1ccccc1	80.9%	/	/	/	/	/
O=C(NNc1ccccc1Br)C(O)(c1cccc(C(F)(F)F)c1)c1cccc(C(F)(F)F)c1	-8.5%[2.32 µM]	2.33µM*	?	2.62µM*	-20.1%	-8.6%
CCOC(=O)c1c(/N=C/N(C)C)sc(/C=N/Nc2ccccc2)c1-c1ccc(Cl)cc1	-12.7%	3.29µM*	?	13.1µM*	-47.1%	-1.4%
COc1ccc2c(c1OC)C(=O)N1N=C(c3ccc(Br)cc3)CC21 (stereo not drawn)	0.6%	-98.5%	-21.6%	?	47.5%	?
O=C(/C=C/c1ccc(Cl)cc1Cl)N1CCN(c2ccc([N+](=O)[O-])c(N3CCOCC3)c2)CC1	-14.4%	?	?	-22.5%	-37.5%	5.3%
CN(C)CCCN(Cc1ccccc1)C(=S)Nc1cccc(C(F)(F)F)c1	0.4%	?	11.2µM*	?	40.6%	-7.1%
COCC(C)n1c(SCC(=O)Nc2cccnc2Cl)nc2ccccc2c1=O (stereo not drawn)	-5.1%	/	/	/	/	/
COc1ccc(CN(C)C(=O)c2ccc(NC(=O)CC3SC(N4CCCC4)=NC3=O)cc2)c(OC)c1 (stereo not drawn)	-8.4%	?	-29.0%	?	212.6%	-16.5%
COc1ccc(-c2sc3cc4c(cc3c2C#CC2(O)CCCCC2)OCO4)cc1	-0.5%	?	1.58µM*	?	-21.3%	1.9%
Cc1ccc(-c2ccc(/C=N/NC(=S)Nc3ccccc3)o2)cc1[N+](=O)[O-]	10.7%	?	?	?	3.55µM*	-6.3%
COc1ccc(N2CC(O)=C(c3nc(-c4ccccc4)cs3)C2=N)cc1	33.0%	0.465µM*	-12.7%	?	-24.8%	-5.7%
CCCCCCc1c(C)nc(-n2[nH]c(C)c(CCO)c2=O)[nH]c1=O	84.5%	9.28µM*	-20.6%	?	-16.8%	5.8%
Cc1nn(C)c2c1c(C(F)(F)F)cc(=O)n2CC(=O)N1CCCCC1	/	/	/	/	/	16.7%
Cc1ccc2c(c1)NC(=O)C(CC(=O)NCCN(C)C)O2 (stereo not drawn)	7.8%	1.65µM*	8.6%	/	-8.3%	-0.8%
CC1CCCN(Cc2c(O)ccc3c(=O)c(-c4nc5ccccc5s4)c(N)oc23)C1 (stereo not drawn)	21.5%	0.0657µM*	?	0.0738µM*	21.3%	?
COc1ccc(O)c(/C=C2/SC(=S)N(Cc3ccccc3)C2=O)c1	4.0%	35.3%	14.5%	?	-39.7%	10.5%
O=C(CCCSc1ccc(Cl)cc1)Nc1cc(S(=O)(=O)N2CCOCC2)ccc1O	-4.5%	8.28µM*	11.2%	?	-38.0%	-6.4%
O=C(CSc1nc2ccccc2c(=O)n1-c1ccc(F)cc1)Nc1ccc(N2CCOCC2)cc1	?	?	?	-26.0%	-25.5%	-0.1%
SMILES	AMA1 RON2 block	Pf growth 96h	HCV inhibitor	Pf growth 48h	AmpC inh no detg	AmpC detergent
C[N+]12CCCC[C@@H]1CCC(=C(c1cccs1)c1cccs1)C2 (stereo partly drawn)	/	-9.0%	/	4.26µM*	/	/
CCc1ccccc1NC(=O)CN1C(=O)c2ccccc2Sc2ncccc21	/	/	/	/	/	-5.2%
COC(=O)c1sccc1NC(=S)Nc1cc(C)cc(C)c1	79.2%	10.4µM*	-6.9%	18.1%	-24.4%	?
CC1=C(C(N)=O)C(c2ccccn2)n2nc(SCc3ccccc3Cl)nc2N1 (stereo not drawn)	-4.7%	3.2%	16.3%	-19.9%	-3.7%	7.1%
Cc1ccc(Nc2cc(C(=O)NCCCN3CCOCC3)c3ccccc3n2)cc1C	-11.8%	-12.1%	22.4µM*	0.0%	142.4%	-5.5%
Oc1ccc(Br)cc1Cn1nnc2ccccc21	-2.6%	-7.0%	-7.3%	?	-38.4%	?
CN1CCN(CC(=O)Nc2ccc(Cl)cc2Cl)CC1	-5.6%	9.28µM*	?	14.8%	-17.6%	-11.1%
Cc1cc(Cl)nc2ccc(Cc3ccc4nc(Cl)cc(C)c4c3)cc12	-5.0%	?	10µM*	2.62µM*	0.8%	-12.7%
CCOc1cccc(=O)c2c(C)n(CC(=O)c3ccccc3)c(C)c12	-20.0%	43.8%	?	8.28µM*	-11.8%	4.6%
COc1cc(NC(=O)c2nn(-c3ccc(F)cc3)c(=O)n(C)c2=O)cc(OC)c1OC	/	/	/	/	/	-1.6%
O=C(Nc1ccccc1N1CCOCC1)c1cccc(S(=O)(=O)N2CCOCC2)c1	-4.9%	4.65µM*	12.1%	?	110.7%	-15.1%
Cc1cc(C)nc(-n2nc(C)c3c2N(Cc2ccccc2)C(=O)CC3c2ccc(Cl)cc2)n1 (stereo not drawn)	/	/	/	/	/	3.5%
CC(=O)N1CCCC1c1nc2ccccc2n1Cc1ccccc1F (stereo not drawn)	/	/	/	/	/	26.3%
Cc1nc(C)c(C(=O)N2CCCC(C(=O)c3ccc(Cl)cc3C)C2)s1 (stereo not drawn)	1.3%	13.1µM*	5.8%	-19.3%	116.8%	3.4%
CCCN(CCC)c1ccc(C2N=C(N)Nc3nc4ccccc4n32)cc1 (stereo not drawn)	/	/	/	/	/	24.8%
CN(C)c1ccc(C(=O)Nc2sc(Nc3ccccc3)nc2C(N)=O)cc1	/	/	/	/	/	17.5%
COc1cc(N)c(Cc2nccc3cc(OC)c(OC)cc23)cc1OC	-8.8%	6.57µM*	-18.6%	?	174.6%	-4.2%
O=C(N/N=C/c1cccnc1)c1ccc([N+](=O)[O-])cc1	19.0%	?	16.3%	-3.0%	-6.7%	-2.9%
COc1ccc(NC(=O)c2cncc(Br)c2)c(S(=O)(=O)N2CCOCC2)c1	0.7%	10.4µM*	-20.9%	?	-2.7%	?
COc1ccc(S(=O)(=O)N2CCN(C(=O)c3c(C)nn(-c4ccccc4)c3C)CC2)cc1	5.9%	8.28µM*	-1.7%	10.4µM*	58.1%	?
COc1ccc(CNC(=O)CCCc2nnc3n(CCC(C)C)c(=O)c4sccc4n23)cc1	/	/	/	/	/	17.7%

Screening data from PubChem.
